Test results from PubChem BioAssay (NCATS).
Values joined by “and” are separate entries in the source; they are usually repeats but may differ in a detail not shown here. Identical values can stand only once. Records with an inconclusive call do not appear. Active and inactive are the calls of the source. Unless noted, the call rests on the fitted dose curve; in most records, active means well fitted curve in the direction sought with a large enough effect; inconclusive means small, poorly fitted or top-dose-only effect, or another doubt; inactive means no such curve, though single readings can be large; an effect the other way counts as inactive or inconclusive.

Experiments:
[1] = Identifying Small Molecule Inhibitors of Pancreatic Cancer Stem Cells (SN12C, Adherent) (AID 1259358);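 further: potency means the concentration at half of the fitted maximal effect; cell survival measured after 48 h of compound exposure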
Procedure, shortened: (§1)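 Viability is scored by CellTiter-Glo luminescence 48 h after dosing, expressed as percent activity against vehicle and no-cell references. Spheroid formats rely on cells cultured 14 days in stem cell media beforehand.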

[2] = Identifying Small Molecule Inhibitors of Pancreatic Cancer Stem Cells (A278, Adherent) (AID 1259361); further: nearly all actives have a fitted effect of over 35% in size
Procedure, shortened: as §1

[3] = Identifying Small Molecule Inhibitors of Pancreatic Cancer Stem Cells (Panc1, Adherent) (AID 1259362); conditions: Potency: viability; further: potency means the concentration at half of the fitted maximal effect
Procedure, shortened: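 Cytotoxicity read by CellTiter-Glo luminescence after 48 h compound exposure at 37C; percent activity scaled between DMSO-treated cells and cell-free wells. Spheroid formats used cells pre-formed 14 days in stem cell media on hydrogel.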

[4] = Natriuretic polypeptide receptor (hNpr1) antagonism - Pilot counterscreen GloSensor control cell line (AID 1347045; calls by dose curve; further: potency means the concentration at half of the fitted maximal effect)
Procedure, shortened: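 Control counterscreen: luciferase cGMP-biosensor HEK293 cells (no Npr1) received compound for 30 min at room temperature after GloSensor substrate loading. Luminescence was measured before and 20 min after soluble guanylyl cyclase activation by 50 uM nitroprusside.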

[5] = molecular target: Atrial natriuretic peptide receptor 1 (Homo sapiens) (UniProt P16066); assay: Natriuretic polypeptide receptor (hNpr1) antagonism - Pilot screen (AID 1347049; calls by dose curve;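 further: HEK293 cells with hNpr1 and GloSensor cGMP luciferase stimulated by 0.1 nM hNppA; agonist-evoked cGMP luminescence read 20 min after hNppA addition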; further: potency means the concentration at half of the fitted maximal effect)
Procedure, shortened: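 Cells expressing receptor plus cGMP biosensor are seeded and incubated overnight at 37C, then loaded with GloSensor reagent (2% final) at room temperature for 2 h. Library compounds go on for 30 min. A pre-read precedes agonist (hNppA, 0.1 nM final) and a 20-min readout.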

[6] = molecular target: Atrial natriuretic peptide receptor 2 (Homo sapiens) (UniProt P20594); assay: Natriuretic polypeptide receptor (hNpr2) antagonism - Pilot subtype selectivity assay (AID 1347050; calls by dose curve; further: potency means the concentration at half of the fitted maximal effect)
Procedure, shortened: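 Read-out: GloSensor luminescence (CCD imager), baseline vs post-stimulation. HEK293 cells expressing hNpr2; compounds pre-incubated 30-50 min at ambient temperature; hNppC 1 nM final, 20 min.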

[7] = molecular target: T1, Tyrosine-protein phosphatase non-receptor type substrate 1 (Homo sapiens) + Leukocyte surface antigen CD47 (Homo sapiens) (UniProt P78324+Q08722); assay: CD47-SIRPalpha protein protein interaction - LANCE assay qHTS validation (AID 1347057; active means well fitted curve in the direction sought with a large enough effect in the signal ratio, with a control signal flat, not every such curve was filed as active; the % refers to the signal ratio; further: series mostly up to about 38 µM)
Procedure, shortened: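 Inhibition of soluble CD47/SIRPalpha ectodomain association by titrated compounds, measured as 665/615 nm time-resolved FRET ratio after sequential 30 min room-temperature incubations.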

[8] = molecular target: T1, Tyrosine-protein phosphatase non-receptor type substrate 1 (Homo sapiens) + Leukocyte surface antigen CD47 (Homo sapiens); assay: CD47-SIRPalpha protein protein interaction - Alpha assay qHTS validation (AID 1347059);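 further: bead proximity luminescence from CD47 binding SIRPalpha after compound preincubation with SIRPalpha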
Procedure, shortened: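 In PBS (pH 7.4) with 0.05% IGEPAL CA-630, compound is preincubated with biotin-Avi-SIRPalpha ectodomain before His-CD47 ectodomain and affinity beads are added. Light-protected room-temperature incubations; AlphaScreen readout.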

[9] = molecular target: Parathyroid hormone/parathyroid hormone-related peptide receptor (Homo sapiens) (UniProt Q03431); assay: qHTS for PTHR1 Agonists: Optimization Screen against the NCGC LOPAC library (AID 1347079);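 further: GloSensor cAMP luminescence in HEK-293 GP2 cells expressing human PTHR1 with IBMX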
Procedure, shortened: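 HEK-293 GP2 cells, PTHR1 + GloSensor cAMP; 3000 cells/well, o/n. Luciferin + IBMX 0.5mM each (stock), 1 hr 37C. Cpd titration, 1 hr 37C. Lum after 15 min RT. Ctrl M-PTH(1-15) top 10uM.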

[10] = molecular target: Nucleoprotein (Lymphocytic choriomeningitis virus (strain Armstrong)) (UniProt P09992); assay: qHTS for Inhibitors of the Functional Ribonucleoprotein Complex (vRNP) of Lymphocytic Choriomeningitis Arenaviruses (LCMV): LCMV Primary Screen - GLuc reporter signal (AID 1347086; calls by dose curve; further: nearly all actives have a fitted effect of over 70% in size; further: potency means the concentration at half of the fitted maximal effect)
[11] = P-glycoprotein substrates identified in KB-3-1 adenocarcinoma cell line, qHTS therapeutic library screen (AID 1346986); further: nearly all actives have a fitted effect of over 60% in size;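 further: potency means the concentration at half of the fitted maximal effect; potency is for cytotoxicity meaning loss of cell viability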
Procedure, shortened: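 72 h cell-killing screen, 500 cells/well, CellTiter-Glo luminescence. Paired lines KB-3-1/KB-8-5-11; P-gp dependence checked by tariquidar co-treatment and HEK-293 MDR-19 versus empty-vector cells.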

[12] = qHTS for Inhibitors of the Functional Ribonucleoprotein Complex (vRNP) of Lassa (LASV) Arenavirus: LASV Primary Screen - GLuc reporter signal (AID 1347082; calls by dose curve; tested in HEK293 reporter line; further: nearly all actives have a fitted effect of over 60% in size; further: potency means the concentration at half of the fitted maximal effect)
[13] = qHTS for Inhibitors of the Functional Ribonucleoprotein Complex (vRNP) of Lassa (LASV) Arenavirus: Viability assay - alamar blue signal for LASV Primary Screen (AID 1347083; calls by dose curve; tested in HEK293 reporter line; further: nearly all actives have a fitted effect of over 80% in size; further: potency means the concentration at half of the fitted maximal effect)
[14] = P-glycoprotein substrates identified in KB-8-5-11 adenocarcinoma cell line, qHTS therapeutic library screen (AID 1346987); further: nearly all actives have a fitted effect of over 65% in size; further: potency means the concentration at half of the fitted maximal effect
Procedure, shortened: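 Compounds are pinned in dose-response onto KB-8-5-11 cells (500 cells/well, colchicine-free medium) and left 72 h at 37 degree C. CellTiter-Glo luminescence then yields AC50 values.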

[15] = NS1 protein of Zika virus - qHTS assay to identify small molecule inhibitors in human HEK 293 cells (AID 1347053); further: nearly all actives have a fitted effect of over 55% in size; further: potency means the concentration at half of the fitted maximal effect
Procedure, shortened: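 Read-out is a two-antibody TR-FRET for ZIKV NS1, normalized between uninfected cells and infected cells. Compound added 1 h before MR766 infection at MOI 0.5; human HEK 293 cells incubated 24 h, 37 C.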

[16] = qHTS for Inhibitors of the Functional Ribonucleoprotein Complex (vRNP) of Lymphocytic Choriomeningitis Arenaviruses (LCMV): Viability assay - alamar blue signal for LCMV Primary Screen (AID 1347085; calls by dose curve; tested in HEK293 reporter line; further: nearly all actives have a fitted effect of over 80% in size; further: potency means the concentration at half of the fitted maximal effect)

Parathyroid hormone/parathyroid hormone-related peptide receptor (Homo sapiens), sequence (Q03431 whole entry, looked up): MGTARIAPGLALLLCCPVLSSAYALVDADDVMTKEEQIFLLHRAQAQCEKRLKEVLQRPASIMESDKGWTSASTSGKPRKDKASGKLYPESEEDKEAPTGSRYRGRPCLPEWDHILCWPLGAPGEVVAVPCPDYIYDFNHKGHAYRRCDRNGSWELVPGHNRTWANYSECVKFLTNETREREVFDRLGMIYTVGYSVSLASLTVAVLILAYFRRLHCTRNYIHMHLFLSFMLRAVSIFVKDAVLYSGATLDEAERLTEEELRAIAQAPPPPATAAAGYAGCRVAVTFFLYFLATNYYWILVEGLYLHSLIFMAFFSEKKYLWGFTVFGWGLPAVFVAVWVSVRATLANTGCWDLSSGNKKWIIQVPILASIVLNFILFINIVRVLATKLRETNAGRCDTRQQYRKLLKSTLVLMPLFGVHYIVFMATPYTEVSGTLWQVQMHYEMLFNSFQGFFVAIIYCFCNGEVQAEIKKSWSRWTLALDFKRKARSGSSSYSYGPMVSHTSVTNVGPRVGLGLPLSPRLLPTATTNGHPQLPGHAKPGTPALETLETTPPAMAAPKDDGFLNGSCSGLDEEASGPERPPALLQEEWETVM
Atrial natriuretic peptide receptor 1 (Homo sapiens), sequence (P16066 whole entry, looked up): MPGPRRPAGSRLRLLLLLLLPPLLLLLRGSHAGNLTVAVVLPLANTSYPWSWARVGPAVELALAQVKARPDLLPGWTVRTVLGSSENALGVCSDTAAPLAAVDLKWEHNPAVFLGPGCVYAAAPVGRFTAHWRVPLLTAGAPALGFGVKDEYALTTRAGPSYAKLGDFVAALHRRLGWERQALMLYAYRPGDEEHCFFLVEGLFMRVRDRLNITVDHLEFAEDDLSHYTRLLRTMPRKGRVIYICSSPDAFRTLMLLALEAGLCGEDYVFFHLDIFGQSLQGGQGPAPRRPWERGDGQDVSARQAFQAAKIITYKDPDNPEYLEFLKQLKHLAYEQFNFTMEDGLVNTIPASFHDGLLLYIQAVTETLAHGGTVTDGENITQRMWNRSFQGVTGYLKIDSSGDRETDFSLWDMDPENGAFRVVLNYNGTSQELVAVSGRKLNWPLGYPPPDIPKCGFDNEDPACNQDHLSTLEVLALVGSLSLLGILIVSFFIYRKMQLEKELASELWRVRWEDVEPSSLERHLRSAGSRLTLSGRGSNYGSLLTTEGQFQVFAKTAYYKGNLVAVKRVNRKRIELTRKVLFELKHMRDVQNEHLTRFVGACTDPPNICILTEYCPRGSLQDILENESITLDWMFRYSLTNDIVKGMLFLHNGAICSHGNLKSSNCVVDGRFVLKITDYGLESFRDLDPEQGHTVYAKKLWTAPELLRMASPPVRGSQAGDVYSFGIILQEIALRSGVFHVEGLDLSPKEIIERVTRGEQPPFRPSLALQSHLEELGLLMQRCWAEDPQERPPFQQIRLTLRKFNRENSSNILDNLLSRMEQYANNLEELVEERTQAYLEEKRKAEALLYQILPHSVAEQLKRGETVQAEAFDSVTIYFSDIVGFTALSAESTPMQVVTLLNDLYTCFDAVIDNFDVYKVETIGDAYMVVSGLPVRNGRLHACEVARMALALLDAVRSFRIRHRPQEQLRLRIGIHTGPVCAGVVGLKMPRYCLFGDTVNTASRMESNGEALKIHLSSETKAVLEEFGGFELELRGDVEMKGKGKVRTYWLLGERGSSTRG
Nucleoprotein (Lymphocytic choriomeningitis virus (strain Armstrong)), sequence (P09992 whole entry, looked up): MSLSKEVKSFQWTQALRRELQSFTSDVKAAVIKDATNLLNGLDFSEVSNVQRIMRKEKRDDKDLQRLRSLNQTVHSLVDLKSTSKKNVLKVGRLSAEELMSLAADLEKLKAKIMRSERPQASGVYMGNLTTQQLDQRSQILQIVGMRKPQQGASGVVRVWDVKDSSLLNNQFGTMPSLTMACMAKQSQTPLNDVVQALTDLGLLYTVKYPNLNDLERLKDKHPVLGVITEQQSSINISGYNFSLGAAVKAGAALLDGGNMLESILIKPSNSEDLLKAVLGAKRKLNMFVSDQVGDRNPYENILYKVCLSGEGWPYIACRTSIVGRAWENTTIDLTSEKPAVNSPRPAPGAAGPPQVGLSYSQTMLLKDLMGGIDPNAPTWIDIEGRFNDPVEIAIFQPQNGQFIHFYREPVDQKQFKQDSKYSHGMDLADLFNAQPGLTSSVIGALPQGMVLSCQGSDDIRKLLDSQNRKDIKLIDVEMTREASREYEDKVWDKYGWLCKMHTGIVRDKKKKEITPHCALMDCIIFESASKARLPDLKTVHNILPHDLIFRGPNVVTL
T1 sequence (P78324 whole entry, looked up, the tested form may be a part): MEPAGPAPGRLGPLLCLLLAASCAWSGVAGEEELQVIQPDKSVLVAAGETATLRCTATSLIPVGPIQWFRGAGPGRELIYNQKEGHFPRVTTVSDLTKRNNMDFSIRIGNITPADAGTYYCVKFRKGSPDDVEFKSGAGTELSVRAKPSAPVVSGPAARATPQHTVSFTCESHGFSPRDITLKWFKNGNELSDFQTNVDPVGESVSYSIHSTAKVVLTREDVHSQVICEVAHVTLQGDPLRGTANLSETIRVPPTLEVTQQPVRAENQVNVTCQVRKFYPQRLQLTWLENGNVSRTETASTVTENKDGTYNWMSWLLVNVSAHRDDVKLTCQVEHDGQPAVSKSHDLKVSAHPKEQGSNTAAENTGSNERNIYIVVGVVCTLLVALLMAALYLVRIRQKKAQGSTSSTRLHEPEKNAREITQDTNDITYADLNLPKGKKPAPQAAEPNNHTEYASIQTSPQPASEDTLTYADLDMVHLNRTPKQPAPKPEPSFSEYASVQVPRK
T1 sequence (Q08722 whole entry, looked up, the tested form may be a part): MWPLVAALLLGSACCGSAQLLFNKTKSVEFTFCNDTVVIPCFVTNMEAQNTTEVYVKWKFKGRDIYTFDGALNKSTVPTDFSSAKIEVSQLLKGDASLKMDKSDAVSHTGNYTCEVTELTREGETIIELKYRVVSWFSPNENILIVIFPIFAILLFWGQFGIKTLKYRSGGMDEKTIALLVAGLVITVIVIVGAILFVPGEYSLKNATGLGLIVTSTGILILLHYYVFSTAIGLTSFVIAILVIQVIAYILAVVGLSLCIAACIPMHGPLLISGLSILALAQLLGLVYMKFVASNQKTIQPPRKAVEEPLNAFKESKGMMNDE
Atrial natriuretic peptide receptor 2 (Homo sapiens), sequence (P20594 whole entry, looked up): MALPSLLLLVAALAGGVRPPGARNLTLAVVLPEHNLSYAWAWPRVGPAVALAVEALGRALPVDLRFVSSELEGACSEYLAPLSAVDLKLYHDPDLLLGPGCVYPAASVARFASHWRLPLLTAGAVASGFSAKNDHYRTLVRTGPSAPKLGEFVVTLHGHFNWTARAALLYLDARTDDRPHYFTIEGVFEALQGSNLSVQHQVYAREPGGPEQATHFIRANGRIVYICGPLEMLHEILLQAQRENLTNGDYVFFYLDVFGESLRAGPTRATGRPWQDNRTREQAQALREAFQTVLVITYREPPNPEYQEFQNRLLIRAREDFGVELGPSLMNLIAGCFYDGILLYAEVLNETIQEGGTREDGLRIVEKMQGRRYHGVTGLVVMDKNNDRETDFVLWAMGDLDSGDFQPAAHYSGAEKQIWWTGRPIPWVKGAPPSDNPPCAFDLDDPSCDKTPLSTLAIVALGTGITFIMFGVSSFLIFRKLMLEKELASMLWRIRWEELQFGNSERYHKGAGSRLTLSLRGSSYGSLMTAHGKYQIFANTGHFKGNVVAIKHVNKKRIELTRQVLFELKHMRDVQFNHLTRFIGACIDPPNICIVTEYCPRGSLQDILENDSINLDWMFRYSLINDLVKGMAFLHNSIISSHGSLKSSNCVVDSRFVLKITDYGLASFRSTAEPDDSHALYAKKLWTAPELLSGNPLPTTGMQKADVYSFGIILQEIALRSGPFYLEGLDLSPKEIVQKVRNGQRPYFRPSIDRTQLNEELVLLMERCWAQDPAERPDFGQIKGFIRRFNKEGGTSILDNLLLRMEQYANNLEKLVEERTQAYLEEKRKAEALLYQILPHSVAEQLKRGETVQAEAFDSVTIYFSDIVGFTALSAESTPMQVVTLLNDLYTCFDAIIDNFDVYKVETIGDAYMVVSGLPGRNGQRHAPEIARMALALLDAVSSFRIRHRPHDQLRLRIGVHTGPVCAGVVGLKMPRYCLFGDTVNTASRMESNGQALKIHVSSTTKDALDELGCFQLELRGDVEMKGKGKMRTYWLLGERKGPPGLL

COc1ccc2c(c[n+](C)c3c4cc5c(cc4ccc23)OCO5)c1OC
inactive: outcome [7] | Potency [8] | outcome [9] | Potency [10]
active: Potency [1] 20.9 µM | IC50 (viability decrease) [2] 16.6 µM | Potency [3] 6.62 µM | Potency [4] 13.1 µM | Potency [5] 16.9 µM | Potency [6] 14.7 µM

CC(C)(C)c1cc(C=C(C#N)C#N)cc(Br)c1O
active: Potency [11] 20.6 µM
inactive: Potency [12] | Potency [13]

O=c1cccc2n1CC1CNC[C@H]2C1
active: Potency [13] 27.3 µM
inactive: Potency [11] | Potency [14] | Potency [12] | Potency [10]

COc1cc2cc(c1Cl)N(C)C(=O)C[C@H](OC(=O)C(C)C)[C@]1(C)O[C@H]1[C@H](C)[C@@H]1C[C@@](O)(NC(=O)O1)[C@H](OC)C=CC=C(C)C2
inactive: Potency [15] | Potency [12] | Potency [13] | Potency [16] | Potency [10]
active: Potency [14] 0.001 µM

Cc1[nH]nc2ccc(-c3cncc(OC[C@@H](N)Cc4c[nH]c5ccccc45)c3)cc12
active: Potency [14] 526 nM and 5.17 µM | Potency [15] 5.9 µM | Potency [12] 0.485 µM | Potency [13] 0.172 µM | Potency [16] 0.432 µM | Potency [10] 0.243 µM

O=[N+]([O-])c1ccc([As](=O)(O)O)cc1
inactive: Potency [14] | Potency [15] | Potency [12] | Potency [13] | Potency [16] | Potency [10]

CN(C)NC(=O)CCC(=O)O
inactive: Potency [14] | Potency [15] | Potency [12] | Potency [13] | Potency [16] | Potency [10]

COCCOCCO
inactive: Potency [14] | Potency [15] | Potency [12] | Potency [13] | Potency [16] | Potency [10]

C[C@]12CC[C@@H]3[C@@H](CCC4=CC(=O)CC[C@@H]43)[C@@H]1CC[C@@H]2OC(=O)CCc1ccccc1
inactive: Potency [15] | Potency [12] | Potency [13] | Potency [16] | Potency [10]
active: Potency [14] 5.8 µM

C[C@]12Cc3cn[nH]c3C[C@@H]1CC[C@@H]1[C@H]2CC[C@@]2(C)[C@H]1CC[C@]2(C)O
inactive: Potency [14] | Potency [15] | Potency [12] | Potency [13] | Potency [16] | Potency [10]

C=C1C[C@H]2[C@H]3CCC(=O)[C@@]3(C)CC[C@@H]2[C@@]2(C)C=CC(=O)C=C12
inactive: Potency [14] | Potency [15] | Potency [12] | Potency [13] | Potency [16] | Potency [10]

CCCCOC(=O)c1ccccc1C(=O)OCc1ccccc1
inactive: Potency [14] | Potency [15] | Potency [12] | Potency [13] | Potency [16] | Potency [10]

C=CC(=O)NCNC(=O)C=C
inactive: Potency [14] | Potency [15] | Potency [12] | Potency [13] | Potency [16] | Potency [10]

OCCCBr
inactive: Potency [14] | Potency [15] | Potency [12] | Potency [13] | Potency [16] | Potency [10]

Cc1c(C(=O)c2cccc3ccccc23)c2cccc3c2n1[C@H](CN1CCOCC1)CO3
inactive: Potency [5] | Potency [6] | outcome [9]
active: Potency [14] 7.43 µM

CCN(CC)C(=O)c1ccc(C2=CC3(CCNCC3)Oc3cccc(O)c32)cc1
inactive: Potency [14] | Potency [15] | Potency [12] | Potency [13] | Potency [16] | Potency [10]

C[C@]12CC[C@H]3[C@@H](CCC4=CC(=O)CC[C@@]43C)[C@H]1CC[C@H]2O
inactive: Potency [15] | Potency [12] | Potency [13] | Potency [16] | Potency [10]
active: Potency [14] 11.8 µM

CCOCCOC(C)=O
inactive: Potency [14] | Potency [15] | Potency [12] | Potency [13] | Potency [16] | Potency [10]

c1ccc(C2(c3ccccc3)CC2C2=NCCN2)cc1 (centres undefined)
inactive: Potency [14] | Potency [5] | Potency [15] | outcome [9] | Potency [12] | Potency [13] | Potency [16] | Potency [10]

CN(C)[C@@H]1C(=O)C(C(N)=O)=C(O)[C@@]2(O)C(=O)C3=C(O)c4c(O)cccc4[C@@](C)(O)[C@H]3[C@H](O)[C@@H]12
inactive: Potency [14] | Potency [15] | Potency [12] | Potency [13] | Potency [16] | Potency [10]

O=[N+]([O-])c1c(Cl)c(Cl)cc(Cl)c1Cl
inactive: Potency [14] | Potency [15] | Potency [12] | Potency [13] | Potency [16] | Potency [10]

NC1=NC(=O)N2CC12 (centres undefined)
inactive: Potency [14] | Potency [15] | Potency [12] | Potency [13] | Potency [16] | Potency [10]

CCOC(=O)c1cncn1[C@H](C)c1ccccc1
inactive: Potency [14] | Potency [15] | Potency [12] | Potency [13] | Potency [16] | Potency [10]

CCC1(CCC(C)C)C(=O)NC(=O)NC1=O
inactive: Potency [14] | Potency [15] | Potency [12] | Potency [13] | Potency [16] | Potency [10]

C#CC1(O)CCC2C3CCC4=CC(=O)CCC4(C)C3CCC21C (centres undefined)
inactive: Potency [14] | Potency [15] | Potency [12] | Potency [13]

CCCC[N+]1(C)[C@H]2CC(OC(=O)[C@H](CO)c3ccccc3)C[C@H]1[C@H]1O[C@H]12 (some centres undefined)
inactive: Potency [14] | Potency [15] | Potency [12] | Potency [13] | Potency [16] | Potency [10]
